{"source": "PubChem BioAssay AID2783", "about": "(National Center for Advancing Translational Sciences (NCATS), 2010)", "note": "Inconclusive results are not listed. Active and inactive are the calls of the source. The call rests on the fitted dose curve; in most records, active means well fitted inhibition curve with a large enough effect in the polarisation, with a control signal flat (not every such curve was filed as active); inconclusive means small, poorly fitted or top-dose-only effect, or effect the other way, or a change in a side signal; inactive means no such curve, though single readings can be large or run the other way; the % refers to the polarisation. On the % scale 0 is the no-effect control and ±100 the full control effect.", "data": [{"target": "Menin (Homo sapiens) (UniProt O00255)", "sequence (O00255 whole entry, looked up)": "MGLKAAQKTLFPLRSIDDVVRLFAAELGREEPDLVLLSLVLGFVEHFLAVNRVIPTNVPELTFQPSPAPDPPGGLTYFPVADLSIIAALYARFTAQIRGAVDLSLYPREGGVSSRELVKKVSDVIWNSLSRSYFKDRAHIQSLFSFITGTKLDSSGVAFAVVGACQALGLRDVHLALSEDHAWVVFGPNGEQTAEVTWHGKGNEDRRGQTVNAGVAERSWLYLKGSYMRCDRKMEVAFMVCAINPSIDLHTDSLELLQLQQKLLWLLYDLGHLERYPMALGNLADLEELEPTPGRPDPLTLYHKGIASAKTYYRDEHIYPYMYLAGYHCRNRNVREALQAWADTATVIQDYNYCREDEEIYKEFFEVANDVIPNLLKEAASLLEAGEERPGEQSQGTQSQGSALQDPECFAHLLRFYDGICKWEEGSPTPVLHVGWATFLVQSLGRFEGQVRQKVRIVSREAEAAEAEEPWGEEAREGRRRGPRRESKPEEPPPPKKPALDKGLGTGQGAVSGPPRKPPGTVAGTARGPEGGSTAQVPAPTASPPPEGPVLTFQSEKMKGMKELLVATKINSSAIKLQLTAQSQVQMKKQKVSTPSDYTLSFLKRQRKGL", "experiment": "Confirmation of Inhibitors Targeting the Menin-MLL Interaction in MLL Related Leukemias: Competition With Fluorescein Labeled MLL-derived Peptide", "conditions": "Fluorescence polarization, fluorescein-MLL peptide displacement from menin; series mostly up to 100 µM; activity change, negative = inhibition: at the top concentration", "values": [{"smiles": "CCOc1ccc(C2Nc3ccc4ccccc4c3-c3c2c(=O)oc2ccccc32)cc1", "note": "(stereo not drawn)", "activity change, negative = inhibition": "-2.96% (inactive)"}, {"smiles": "COC(=O)COc1ccc(C(C2C(=O)CC(C)(C)CC2=O)C2C(=O)CC(C)(C)CC2=O)cc1", "activity change, negative = inhibition": "-17.7% (inactive)"}, {"smiles": "CCOc1ccc(CCNC(=O)C(C)N2C(=O)CC(C)(C)Sc3ccccc32)cc1", "note": "(stereo not drawn)", "activity change, negative = inhibition": "-0.246% (inactive)"}, {"smiles": "CCCNC(=O)c1ccc2c(=O)c(O)c(C)[nH]c2c1", "activity change, negative = inhibition": "-14.9% (inactive)"}, {"smiles": "O=c1c2ccccc2nc(N/N=C/c2c(O)ccc3ccccc23)n1O", "activity change, negative = inhibition": "9.5% [at 288 µM] (inactive)"}, {"smiles": "CN(C)/C=C(/C(=O)c1ccc(Cl)cc1)S(=O)(=O)c1ccc(Cl)cc1", "activity change, negative = inhibition": "2.27% [at 288 µM] (inactive)"}, {"smiles": "O=C(/C=C/c1ccccc1)c1cccs1", "activity change, negative = inhibition": "-28.1% [at 288 µM] (inactive)"}, {"smiles": "C=CCN(CC=C)S(=O)(=O)c1ccc(NC(=S)NC(=O)/C=C/c2cccc3ccccc23)cc1", "activity change, negative = inhibition": "-6.4% (inactive)"}, {"smiles": "c1ccc(-c2ccc(-c3csnn3)cc2)cc1", "activity change, negative = inhibition": "2.75% (inactive)"}, {"smiles": "COc1cc(NC(=O)c2cccnc2)c(OC)cc1NC(=O)c1ccc(Br)cc1", "activity change, negative = inhibition": "2.22% (inactive)"}, {"smiles": "COc1ccc(C2=C(CN(C)C)C(c3ccccc3)c3ccccc3O2)cc1", "note": "(stereo not drawn)", "activity change, negative = inhibition": "-10.7% (inactive)"}, {"smiles": "COCCNC(=O)C(OC(=O)c1nsc(Cl)c1Cl)C(C)C", "note": "(stereo not drawn)", "activity change, negative = inhibition": "-6.55% (inactive)"}, {"smiles": "Cc1c(C(=O)OCC(=O)Nc2ccc(S(N)(=O)=O)cc2)oc2c1ccc1ccccc12", "activity change, negative = inhibition": "16.6% (inactive)"}, {"smiles": "Cc1[nH][nH]c(=O)c1C(c1c(C)[nH][nH]c1=O)c1cn(Cc2ccccc2Cl)c2ccccc12", "activity change, negative = inhibition": "-9.42% [at 288 µM] (inactive)"}, {"smiles": "COCCn1c(C)c(C)c2c(NCCc3ccccc3)ncnc21", "activity change, negative = inhibition": "-11.9% (inactive)"}, {"smiles": "COc1cccc(-c2nn(-c3ccccc3)cc2/C=C\\C(=O)c2cccs2)c1", "activity change, negative = inhibition": "-5.34% (inactive)"}, {"smiles": "COC1=C(Nc2ccccc2)C(=O)c2ccccc2C1=O", "activity change, negative = inhibition": "-1.54% [at 288 µM] (inactive)"}, {"smiles": "Cc1c(CCOC(=O)CC23CC4CC(CC(C)(C4)C2)C3)sc[n+]1Cc1ccc([N+](=O)[O-])cc1", "activity change, negative = inhibition": "-16.9% [at 288 µM] (inactive)"}, {"smiles": "Cc1ccc(S(=O)(=O)c2cc(OC(=O)c3ccco3)ccc2OC(=O)c2ccco2)cc1", "activity change, negative = inhibition": "-3.07% (inactive)"}, {"smiles": "Cc1cccc(NC(=O)CSc2nc3ccc(NC(=O)CSc4nnnn4-c4ccccc4)cc3s2)c1C", "activity change, negative = inhibition": "36.8% [at 288 µM] (inactive)"}, {"smiles": "Cc1cc2cc(C(c3nnnn3CC3CCCO3)N3CCCc4ccccc43)c(=O)[nH]c2cc1C", "note": "(stereo not drawn)", "activity change, negative = inhibition": "-9.39% (inactive)"}, {"smiles": "CC(=O)O[C@H]1CSC[C@H]1NC(=O)c1ccccc1", "activity change, negative = inhibition": "-0.821% (inactive)"}, {"smiles": "CN[C@H]1[C@H](O)[C@@H](O[C@@H]2[C@H](O)[C@@H](O[C@H]3OC(CN)=CC[C@H]3N)[C@@H](N)C[C@H]2N)OC[C@@]1(C)O", "activity change, negative = inhibition": "-4.31% (inactive)"}, {"smiles": "Cc1ccc(/C=C2\\SC(=S)N(CC(=O)Nc3ncc(Cc4ccccc4Cl)s3)C2=O)cc1", "activity change, negative = inhibition": "30.8% [at 288 µM] (inactive)"}, {"smiles": "O=C(CC(=O)c1ccccc1)Nc1cc(C(F)(F)F)ccc1Cl", "activity change, negative = inhibition": "2.38% (inactive)"}, {"smiles": "CC(=O)N1CCCc2cc(S(=O)(=O)N3CCCC(C(=O)N4CCN(c5ccccc5)CC4)C3)ccc21", "note": "(stereo not drawn)", "activity change, negative = inhibition": "1.86% (inactive)"}, {"smiles": "O=C1C(Cl)=C(NCCN2CCOCC2)C(=O)c2ncccc21", "activity change, negative = inhibition": "3.66% [at 288 µM] (inactive)"}, {"smiles": "COc1ccc(CCNCc2cc(C)n(-c3ccc(OC)cc3)c2C)cc1", "activity change, negative = inhibition": "-0.328% (inactive)"}, {"smiles": "CCN(CCn1cccn1)Cc1ccccc1OCC(O)CN1CCc2ccccc2C1", "note": "(stereo not drawn)", "activity change, negative = inhibition": "-28.7% (inactive)"}, {"smiles": "CCc1ccccc1NC(=O)COc1cccc(-n2cnnn2)c1", "activity change, negative = inhibition": "-4.06% [at 288 µM] (inactive)"}, {"smiles": "CCOC(=O)C1CCN(CC(O)COCc2ccccc2)CC1", "note": "(stereo not drawn)", "activity change, negative = inhibition": "-2.6% [at 288 µM] (inactive)"}, {"smiles": "CC(=O)c1ccc2c(c1)N(CCCN1CCC(CCO)CC1)c1ccccc1S2", "activity change, negative = inhibition": "-8.17% [at 50.1 µM] (inactive)"}, {"smiles": "O=C(N1CCOCC1)N1CCN(S(=O)(=O)c2ccc(Cl)cc2)CC1", "activity change, negative = inhibition": "-4.6% (inactive)"}]}]}
